Assay results from PubChem BioAssay (NCATS).
Records with an inconclusive call do not appear. Calls of active or inactive are those of the source. Unless noted, calls follow the shape of the dose curve; as a rule, active = well fitted curve in the direction sought with a large enough effect; inconclusive = small, poorly fitted or top-dose-only effect, or another doubt; inactive = no such curve, though single readings can be large; an effect the other way counts as inactive or inconclusive.

Columns and labels:
[1] = AP1 Signaling Pathway (AID 357; active = well fitted curve in either direction with a large enough effect, not every such curve was filed as active;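 also: ME-180 reporter cells stimulated with EGF at its EC50 level; % is scaled to controls: 0 for no effect and ±100 for the full control effect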); conditions: ME-180 AP-1-bla reporter, EGF-induced, beta-lactamase ratio, 5 h; at 17.2 µM (top of the series) unless noted
Outline: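 Titration-series screen for positive or negative modulators of EC50 EGF-induced signaling in ME-180 cells carrying an AP-1-driven beta-lactamase reporter. After 5 hours at 37 degrees Celsius, CCF4 460nm/530nm emission ratio gave %Activity; AC50 values derived.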

[2] = molecular target: Cytochrome P450 1A2 (Homo sapiens) (UniProt P05177); experiment: p450-cyp1a2 (AID 410; calls by dose curve; also: potency is read from the fitted curve at half-maximal effect;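 as to activity change, negative = inhibition: -100% = full effect of reference inhibitor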)
Cytochrome P450 1A2 (Homo sapiens), sequence (P05177 whole entry, looked up): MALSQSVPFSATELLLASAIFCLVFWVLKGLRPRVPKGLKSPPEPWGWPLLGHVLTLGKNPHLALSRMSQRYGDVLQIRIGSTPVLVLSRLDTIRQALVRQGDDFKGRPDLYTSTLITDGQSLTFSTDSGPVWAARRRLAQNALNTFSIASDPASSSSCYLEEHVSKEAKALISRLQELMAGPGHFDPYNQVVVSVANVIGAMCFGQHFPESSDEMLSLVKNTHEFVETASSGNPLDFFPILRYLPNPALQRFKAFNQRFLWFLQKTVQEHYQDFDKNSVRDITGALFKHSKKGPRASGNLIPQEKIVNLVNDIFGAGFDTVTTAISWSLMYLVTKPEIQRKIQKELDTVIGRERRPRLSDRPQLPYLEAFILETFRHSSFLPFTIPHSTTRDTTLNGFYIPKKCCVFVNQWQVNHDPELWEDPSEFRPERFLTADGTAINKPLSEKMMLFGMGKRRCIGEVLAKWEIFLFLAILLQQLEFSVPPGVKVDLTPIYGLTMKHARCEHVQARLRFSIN
Outline: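 Luminescent readout of luciferin formed from Luciferin-ME by human CYP1A2; data normalized against complete inhibition by 57 uM furafylline. Enzyme 20nM, substrate 100uM at Km, 100mM KPO4 buffer, 60 min reaction at room temperature.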

[3] = NFAT Signaling Pathway (AID 444; active = well fitted curve in either direction with a large enough effect, not every such curve was filed as active;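 also: carbachol stimulus at about its EC50 of 1 µM final; % is scaled to controls: 0 for no effect and ±100 for the full control effect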); conditions: Jurkat NFAT-bla M1, carbachol, beta-lactamase ratio, 5 h; at 17.2 µM (top of the series) unless noted
Outline: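 Read-out: CCF4 FRET ratio (460 nm/530 nm) after 1 h RT dye loading, used for %activity and AC50 from titration series. Cells: Jurkat NFAT-β-lactamase/M1 line, treated with compound plus 1 uM carbachol for 5 h, 37 °C.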

[4] = Stat Signaling Pathway (AID 446; active = well fitted curve in either direction with a large enough effect, not every such curve was filed as active;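 also: ME-180 cervical cancer cells given 40 pM IL-6 alongside compound; SIE-controlled beta-lactamase reporter measured as 460/530 nm FRET emission ratio; % is scaled to controls: 0 for no effect and ±100 for the full control effect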)
Outline: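 Screening format detects activators and inhibitors alike: ME-180 SIE-bla cells stimulated at 40 pM IL-6 for 5 hrs with compound, then dual-emission beta-lactamase read at 405 nm excitation.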

[5] = molecular target: Glucocorticoid receptor (Homo sapiens) (UniProt P04150); experiment: GR-GFP Redistribution (AID 450;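 active = compounds whose dose series gives a full or clear partial fitted curve of increased nuclear translocation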; also: potency is read from the fitted curve at half-maximal effect); conditions: U2OS GR-GFP nuclear translocation, laser cytometry, 2 h
Glucocorticoid receptor (Homo sapiens), sequence (P04150 whole entry, looked up, the tested form may be a part): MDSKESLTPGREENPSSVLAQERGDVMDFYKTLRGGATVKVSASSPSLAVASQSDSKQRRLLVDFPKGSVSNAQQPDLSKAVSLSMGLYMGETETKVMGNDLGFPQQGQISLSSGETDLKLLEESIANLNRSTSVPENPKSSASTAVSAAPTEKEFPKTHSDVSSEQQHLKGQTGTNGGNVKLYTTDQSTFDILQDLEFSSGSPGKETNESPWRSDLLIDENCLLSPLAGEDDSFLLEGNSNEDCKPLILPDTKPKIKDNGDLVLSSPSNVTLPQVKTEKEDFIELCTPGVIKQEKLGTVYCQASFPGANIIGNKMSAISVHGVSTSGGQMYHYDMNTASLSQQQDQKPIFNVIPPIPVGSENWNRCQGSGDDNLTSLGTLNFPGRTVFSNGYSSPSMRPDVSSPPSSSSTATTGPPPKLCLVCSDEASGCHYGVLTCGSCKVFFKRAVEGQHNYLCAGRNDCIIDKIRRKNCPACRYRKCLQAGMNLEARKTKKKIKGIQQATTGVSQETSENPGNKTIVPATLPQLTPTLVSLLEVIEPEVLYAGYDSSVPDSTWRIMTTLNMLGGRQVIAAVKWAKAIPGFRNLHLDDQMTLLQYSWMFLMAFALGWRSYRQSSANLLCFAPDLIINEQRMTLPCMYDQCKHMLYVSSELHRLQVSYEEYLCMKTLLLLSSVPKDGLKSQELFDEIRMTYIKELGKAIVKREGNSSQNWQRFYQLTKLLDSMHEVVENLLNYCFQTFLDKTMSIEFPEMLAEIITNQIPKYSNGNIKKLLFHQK

[6] = molecular target: 3',5'-cyclic-AMP phosphodiesterase 4B (Homo sapiens) (UniProt Q07343); experiment: qHTS Assay for Inhibitors of PDE-IV (AID 607; active = well fitted activation curve with a large enough effect in the main read-out, with a control signal flat, not every such curve was filed as active; also: % of control where 0% means no effect)
3',5'-cyclic-AMP phosphodiesterase 4B (Homo sapiens), sequence (Q07343 whole entry, looked up): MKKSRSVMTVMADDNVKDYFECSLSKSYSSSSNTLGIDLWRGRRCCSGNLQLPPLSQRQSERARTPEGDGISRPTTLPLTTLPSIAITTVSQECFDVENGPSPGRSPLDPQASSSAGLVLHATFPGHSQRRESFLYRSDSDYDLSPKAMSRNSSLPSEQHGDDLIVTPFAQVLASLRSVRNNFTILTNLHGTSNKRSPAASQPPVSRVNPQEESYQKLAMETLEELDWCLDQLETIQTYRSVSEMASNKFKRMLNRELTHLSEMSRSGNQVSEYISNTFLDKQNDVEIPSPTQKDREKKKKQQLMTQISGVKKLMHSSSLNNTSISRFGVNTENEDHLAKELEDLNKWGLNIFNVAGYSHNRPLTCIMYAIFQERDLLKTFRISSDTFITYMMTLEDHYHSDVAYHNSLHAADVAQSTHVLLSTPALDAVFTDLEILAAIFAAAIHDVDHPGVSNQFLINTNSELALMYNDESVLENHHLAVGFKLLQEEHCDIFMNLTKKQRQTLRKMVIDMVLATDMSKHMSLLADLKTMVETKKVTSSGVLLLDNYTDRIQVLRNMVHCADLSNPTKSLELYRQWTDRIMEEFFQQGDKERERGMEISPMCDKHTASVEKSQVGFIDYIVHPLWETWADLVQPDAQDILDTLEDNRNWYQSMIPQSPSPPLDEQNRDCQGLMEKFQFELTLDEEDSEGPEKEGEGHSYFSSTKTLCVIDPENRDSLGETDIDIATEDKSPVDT
Outline: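 The readout is membrane depolarisation from a cAMP-sensing CNG channel, detected with a potential dye at ex 535/em 590. Cells were HEK293-derived (endogenous PDE-IV) at 1000 cells/well, titrated up to 22.9 uM final.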

[7] = molecular target: Guanine nucleotide-binding protein G(i) subunit alpha-1 (Homo sapiens) (UniProt P63096); experiment: qHTS Assay for Inhibitors of RGS12 GoLoco Motif Activity (Green Fluorophore) (AID 879);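 also: 0% = labeled peptide with Gαi1 and full inhibition = labeled peptide alone without protein; negative values mean loss of peptide binding seen as reduced polarization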
Guanine nucleotide-binding protein G(i) subunit alpha-1 (Homo sapiens), sequence (P63096 whole entry, looked up): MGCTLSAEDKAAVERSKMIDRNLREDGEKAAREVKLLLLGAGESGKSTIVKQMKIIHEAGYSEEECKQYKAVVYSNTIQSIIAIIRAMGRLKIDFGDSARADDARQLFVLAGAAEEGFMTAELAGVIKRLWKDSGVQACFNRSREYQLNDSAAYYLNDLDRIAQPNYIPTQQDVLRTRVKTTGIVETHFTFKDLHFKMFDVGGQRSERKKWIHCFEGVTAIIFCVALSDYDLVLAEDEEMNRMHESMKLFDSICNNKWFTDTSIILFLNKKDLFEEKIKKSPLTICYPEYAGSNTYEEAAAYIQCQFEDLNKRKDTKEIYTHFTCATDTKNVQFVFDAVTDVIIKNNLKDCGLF
Outline: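 Fluorescence polarization assay: 50 nM Gαi1 with 10 nM FITC-labeled RGS12 GoLoco peptide in 10 mM Tris pH 7.5, 150 mM NaCl, 0.1 mM GDP, 0.05% NP40, 10 min at room temperature with compound.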

[8] = molecular target: Muscarinic acetylcholine receptor M1 (Rattus norvegicus) (UniProt P08482); experiment: qHTS Assay for Antagonists of Acetylcholine Muscarinic M1 Receptor: Kinetic Measurement of Intracellular Calcium Response (AID 943); also: nearly all actives have a fitted effect of over 75% in size; also: potency is read from the fitted curve at half-maximal effect;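 as to activity change, negative = inhibition: Fluo-4 calcium signal as peak divided by basal fluorescence over 4 min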
Muscarinic acetylcholine receptor M1 (Rattus norvegicus), sequence (P08482 whole entry, looked up): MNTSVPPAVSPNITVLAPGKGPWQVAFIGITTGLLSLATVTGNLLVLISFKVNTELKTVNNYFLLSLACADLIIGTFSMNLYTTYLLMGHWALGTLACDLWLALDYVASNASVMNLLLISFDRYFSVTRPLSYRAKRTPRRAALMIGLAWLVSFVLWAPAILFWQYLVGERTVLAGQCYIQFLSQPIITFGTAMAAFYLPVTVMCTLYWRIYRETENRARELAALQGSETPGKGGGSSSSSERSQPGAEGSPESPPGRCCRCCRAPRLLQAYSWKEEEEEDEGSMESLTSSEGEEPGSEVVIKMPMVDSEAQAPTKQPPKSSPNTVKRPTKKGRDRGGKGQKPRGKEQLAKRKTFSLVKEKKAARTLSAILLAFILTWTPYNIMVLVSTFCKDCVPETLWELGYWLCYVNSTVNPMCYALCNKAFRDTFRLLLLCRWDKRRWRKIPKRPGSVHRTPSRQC
Outline: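 Rat M1-CHO cells, 2000/well, overnight → Fluo-4 no-wash dye with probenecid, 1 h 37C → compound 10 min, room temp → basal read 6 s → carbachol EC80 (100 nM) → 4 min kinetic read; peak/basal.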

[9] = molecular target: Muscarinic acetylcholine receptor M1 (Rattus norvegicus) (UniProt P08482); experiment: qHTS Assay for Antagonists of Acetylcholine Muscarinic M1 Receptor: Measurement of IP-One Response (AID 944); also: nearly all actives have a fitted effect of over 75% in size; also: potency is read from the fitted curve at half-maximal effect
Outline: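 M1-CHO (rat), 2000 cells/well, overnight recovery; cpd 10 min; carbachol EC80 (200 nM), 30 min, HEPES buffer + 50 mM LiCl pH 7.4; IP-One HTRF, Ex 337, Em 620/665 nm.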

[10] = molecular target: Pyruvate kinase PKM (Homo sapiens) (UniProt P14618); experiment: qHTS Assay for Activators of Human Muscle Pyruvate Kinase (AID 954; active = well fitted curve in the direction sought with a large enough effect, not every such curve was filed as active;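 also: 0% = uninhibited enzyme and -100% = no enzyme or full thiadiazolimine inhibition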)
Pyruvate kinase PKM (Homo sapiens), sequence (P14618 whole entry, looked up): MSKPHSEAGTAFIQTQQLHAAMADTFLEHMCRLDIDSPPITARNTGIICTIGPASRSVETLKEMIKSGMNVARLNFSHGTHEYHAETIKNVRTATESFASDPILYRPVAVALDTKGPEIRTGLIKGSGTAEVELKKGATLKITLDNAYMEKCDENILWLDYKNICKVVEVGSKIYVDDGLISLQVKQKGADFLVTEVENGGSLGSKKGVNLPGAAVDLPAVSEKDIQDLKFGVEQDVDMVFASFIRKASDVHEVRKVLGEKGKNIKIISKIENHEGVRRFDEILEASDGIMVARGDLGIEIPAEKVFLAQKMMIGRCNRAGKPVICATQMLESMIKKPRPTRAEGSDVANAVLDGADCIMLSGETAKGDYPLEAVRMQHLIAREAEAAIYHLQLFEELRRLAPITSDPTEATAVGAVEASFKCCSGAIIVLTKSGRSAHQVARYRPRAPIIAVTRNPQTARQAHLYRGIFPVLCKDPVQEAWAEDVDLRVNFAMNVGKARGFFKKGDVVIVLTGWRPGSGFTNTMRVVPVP
Outline: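 Reaction: 0.1 nM purified PKM2 with 0.5 mM phosphoenolpyruvate and 0.1 mM ADP, room temperature, 1 h. Readout: luciferase-based ATP luminescence after stop reagent. Activators judged against a 0.3 nM enzyme column.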

[11] = molecular target: Alpha-galactosidase (Coffea arabica) (UniProt Q42656); experiment: Counterscreen for Glucocerebrosidase Inhibitors: qHTS Assay for Coffee Bean alpha-Galactosidase at pH 4.5 (AID 957);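 also: plate controls were enzyme alone for no effect and no enzyme for full effect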
Alpha-galactosidase (Coffea arabica), sequence (Q42656 whole entry, looked up): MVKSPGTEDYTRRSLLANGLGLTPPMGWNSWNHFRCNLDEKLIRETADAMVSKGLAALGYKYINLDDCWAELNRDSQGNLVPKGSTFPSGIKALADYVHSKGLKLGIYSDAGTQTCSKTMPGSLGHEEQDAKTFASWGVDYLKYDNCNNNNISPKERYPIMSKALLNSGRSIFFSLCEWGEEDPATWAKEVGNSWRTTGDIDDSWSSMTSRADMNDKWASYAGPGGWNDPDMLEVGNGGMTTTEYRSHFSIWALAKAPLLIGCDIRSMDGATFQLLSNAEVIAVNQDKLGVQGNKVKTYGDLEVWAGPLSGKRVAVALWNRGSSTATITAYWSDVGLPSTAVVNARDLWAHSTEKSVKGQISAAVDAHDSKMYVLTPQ
Outline: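 Coffee bean alpha-galactosidase 2 nM, substrate 4-MU-alpha-Gal 80 uM, pH 4.5 citrate/Tween-20, 20 min RT. Cpd titration 0.7 nM–77 uM. Stop pH 10, fluorescence 365/440 nm; Hill-equation AC50.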

[12] = molecular target: Alpha-galactosidase A (Homo sapiens) (UniProt P06280); experiment: Counterscreen for Glucocerebrosidase Inhibitors: qHTS Assay for Human alpha-Galactosidase at pH 4.5 (AID 992); also: 0% is about no effect
Alpha-galactosidase A (Homo sapiens), sequence (P06280 whole entry, looked up): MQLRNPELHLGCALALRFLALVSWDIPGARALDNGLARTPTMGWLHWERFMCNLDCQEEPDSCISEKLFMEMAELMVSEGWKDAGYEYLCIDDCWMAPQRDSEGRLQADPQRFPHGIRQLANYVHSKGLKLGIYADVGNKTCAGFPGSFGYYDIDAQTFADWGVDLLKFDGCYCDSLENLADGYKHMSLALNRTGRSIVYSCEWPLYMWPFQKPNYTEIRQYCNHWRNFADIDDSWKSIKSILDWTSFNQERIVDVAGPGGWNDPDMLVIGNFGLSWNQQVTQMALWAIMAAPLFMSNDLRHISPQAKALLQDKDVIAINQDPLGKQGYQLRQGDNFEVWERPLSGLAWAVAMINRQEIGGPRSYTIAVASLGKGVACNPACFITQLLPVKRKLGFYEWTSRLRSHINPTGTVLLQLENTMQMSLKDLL
Outline: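 Concentration-response curves (0.7 nM to 77 uM final) were modeled with the Hill equation to give AC50. Reactions: 2 nM enzyme, 80 uM fluorogenic alpha-galactoside, pH 4.5 citric acid buffer, 20 min, room temperature.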

[13] = molecular target: alpha-glucosidase (Oryza sativa, rice) (UniProt Q653V4); experiment: Counterscreen for Glucocerebrosidase Inhibitors: qHTS Assay for Rice alpha-Glucosidase at pH 5.0 (AID 997);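 also: 0% = full activity with enzyme and -100% = basal without enzyme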
Outline: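 Rice alpha-glucosidase (4 nM final) with 400 uM 4-methylumbelliferyl-alpha-D-glucopyranoside in citrate buffer pH 5.0, 20 min at room temperature, stopped at pH 10; fluorescence 365/440 nm, compounds 0.7 nM–77 uM, AC50 from Hill fits.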

[14] = molecular target: Alpha-galactosidase (Coffea arabica) (UniProt Q42656); experiment: Counterscreen for Glucocerebrosidase Inhibitors: qHTS Assay for Coffee Bean alpha-Galactosidase at pH 5.9 (AID 998);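 also: plate controls were uninhibited enzyme for no effect and no-enzyme basal signal for full effect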
Outline: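 Compounds were titrated from 0.7 nM to 77 uM against green coffee bean alpha-galactosidase (2 nM) using 80 uM fluorogenic 4-methylumbelliferyl substrate. After 20 min at room temperature, reactions were stopped at pH 10 and read by fluorescence.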

[15] = molecular target: Cytochrome P450 3A4 (Homo sapiens) (UniProt P08684); experiment: qHTS Assay for Activators of Cytochrome P450 3A4 (AID 885); also: nearly all actives have a fitted effect of over 65% in size
Cytochrome P450 3A4 (Homo sapiens), sequence (P08684 whole entry, looked up): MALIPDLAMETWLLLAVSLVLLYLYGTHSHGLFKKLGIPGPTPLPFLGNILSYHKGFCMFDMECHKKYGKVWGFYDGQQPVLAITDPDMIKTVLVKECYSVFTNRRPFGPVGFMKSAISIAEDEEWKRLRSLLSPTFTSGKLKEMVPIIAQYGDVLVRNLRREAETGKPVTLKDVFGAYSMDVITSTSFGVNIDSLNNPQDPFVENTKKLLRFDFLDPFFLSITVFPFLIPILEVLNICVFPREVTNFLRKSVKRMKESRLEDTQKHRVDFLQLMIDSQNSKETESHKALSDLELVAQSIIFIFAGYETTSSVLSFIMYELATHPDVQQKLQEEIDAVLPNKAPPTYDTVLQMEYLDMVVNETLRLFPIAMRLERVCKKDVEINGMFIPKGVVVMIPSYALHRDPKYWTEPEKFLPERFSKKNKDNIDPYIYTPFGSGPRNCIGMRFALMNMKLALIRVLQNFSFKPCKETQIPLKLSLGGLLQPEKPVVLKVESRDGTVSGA
Outline: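 Steps: enzyme/substrate mix dispensed; compound added, 10 min RT; NADPH regeneration solution added, 60 min RT; luciferin detection buffer stops reaction; 20 min later luminescence measured.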

[16] = molecular target: Pyruvate kinase PKM (Homo sapiens) (UniProt P14618); experiment: qHTS Assay for Inhibitors of Human Muscle Pyruvate Kinase (AID 958)
Outline: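 ATP production by PKM2 detected via luciferase luminescence after 1 h room-temperature reaction (0.1 nM enzyme, PEP at Km 0.5 mM, ADP 0.1 mM, pH 7.2 imidazole buffer). Inhibition scaled to no-enzyme control; activation referenced to 0.3 nM enzyme wells.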

[17] = molecular target: Glucocorticoid receptor (Homo sapiens) (UniProt P04150); experiment: GR-EFC Redistribution (AID 451; calls by dose curve; also: potency is read from the fitted curve at half-maximal effect); conditions: CHO-K1 GR-EFC translocation, beta-gal luminescence, 2 h
Outline: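 Translocation of GR-ED fusion to nuclear EA restores b-gal, read by luminescence after 1 h room-temperature detection. Engineered CHO-K1 biosensor cells, 1,000/well, exposed 2 h at 37 C to titrations up to 46 uM final.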

[18] = molecular target: Mitogen-activated protein kinase 10 (Mus musculus) (UniProt Q61831); experiment: JNK3 AlphaScreen Assay (AID 530; active = well fitted curve in either direction with a large enough effect, not every such curve was filed as active;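 also: kinase came from lysate of stimulated human HepG2 cells; signal reports phosphorylation of biotinylated GST-cJun 1-79 at Ser73 with 10 µM ATP; % is scaled to controls: 0 for no effect and ±100 for the full control effect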)
Outline: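 Compound titrations were preincubated 15 minutes at room temperature with substrate, antibody and pre-activated JNK3-containing HepG2 lysate. Reactions were started with 10 uM ATP and stopped with EDTA-containing bead buffer for AlphaScreen detection.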

[19] = molecular target: Cytochrome P450 3A4 (Homo sapiens) (UniProt P08684); experiment: qHTS Assay for Inhibitors and Substrates of Cytochrome P450 3A4 (AID 884); also: potency is read from the fitted curve at half-maximal effect; nearly all actives have a fitted effect of over 50% in size
Outline: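 20 nM human CYP3A4 with 25 uM Luciferin-PPXE (at KM) in 200 mM KPO4, preincubated 10 min with compound; NADPH regeneration started a 60 min RT reaction. Luciferin detected by luminescence, normalized to 57 uM ketoconazole as full inhibition.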

[20] = qHTS Assay for Identification of Small Molecule Agonists for Thrombopoietin (TPO) Signaling Pathway (AID 917); also: % is scaled to controls: 0 for no effect and ±100 for the full control effect
Outline: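 Murine Ba/F3 cells stably expressing human TPO receptor and a Glycoprotein IIb promoter–luciferase reporter were IL-3-starved overnight, then treated with compounds plus TPO (26 pM final, its EC50) for 24 hrs at 37 C; luminescence was read.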

N[C@@H]1CCc2cc(O)c(O)cc2C1
inactive: activity change, negative = inhibition [1] -9.85% [at 38 µM] | Potency [2] | activity change, negative = inhibition [3] -2.09% [at 38 µM] | outcome [4] | Potency [5] > 46 µM | outcome [6] | Potency [7] | Potency [8] | Potency [9] | outcome [10] | outcome [11] | outcome [12] | outcome [13] | outcome [14]

C=CCN1CCc2cccc3c2[C@@H]1Cc1ccc(O)c(O)c1-3
inactive: activity change, negative = inhibition [1] -21.9% [at 38 µM] | outcome [4] | Potency [5] > 46 µM | outcome [6] | Potency [15] | Potency [8] | outcome [11] | Potency [16] | outcome [12] | outcome [13] | outcome [14]
active: Potency [2] 3.16 µM

C=CCn1c(O)c(C=NCCN(C)C)c(=O)[nH]c1=O
inactive: activity change, negative = inhibition [1] 1.63% | activity change, negative = inhibition [3] -6.46% | outcome [4] | Potency [5] > 20.6 µM

C/C=C(\C)C(=O)O[C@@H]1C(C)=C2[C@H]([C@@H]1OC(=O)CCCCCCC)[C@@](C)(OC(C)=O)C[C@@H](OC(=O)CCC)[C@@]1(O)[C@H]2OC(=O)[C@]1(C)O
inactive: activity change, negative = inhibition [1] 19.3% [at 38 µM] | Potency [5] > 46 µM | Potency [17] > 46 µM | outcome [18] | outcome [6] | Potency [7] | Potency [15] | Potency [8] | Potency [9] | outcome [10] | outcome [11] | outcome [12] | outcome [13] | outcome [14]
active: Potency [2] 39.8 µM | activity change, negative = inhibition [3] -79.7% [activator] [at 38 µM] | Potency [19] 3.98 µM

CCCSP1(=S)NCCCO1 (stereo unspecified)
inactive: activity change, negative = inhibition [1] 32.4% | activity change, negative = inhibition [3] 2.72% | outcome [4] | Potency [5] > 20.6 µM

CCCC[N+]1(C)[C@@H]2CC(OC(=O)[C@@H](CO)c3ccccc3)C[C@H]1[C@H]1O[C@H]12 (stereo partly specified)
inactive: activity change, negative = inhibition [1] 5.93% [at 38 µM] | Potency [2] | outcome [4] | Potency [5] > 46 µM | outcome [18] | outcome [6] | Potency [7] | outcome [20] | outcome [10] | outcome [11] | outcome [12] | outcome [13] | outcome [14]
active: Potency [8] 0.141 µM | Potency [9] 0.562 µM
